The campaign covered roughly 5,500 compounds. About 2,000 (36%) were called active. Not shown: some 18% with an inconclusive outcome. The list shows a part of the results. Unmarked numbers belong to inactive results. Rule as the data show it: active = normalized growth mostly below about 0.91 (no sharp cut-off); inconclusive = no clear call, values can overlap the other calls; inactive = mostly above about 0.92.
Assay: chemical genetic growth profiling, strain panel (AID 1159580);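 also: tested at 20 µM; growth read once vehicle control cultures reached saturation at 30 °C; 1 = growth at the plate median or of vehicle wells; lower values mean less growth of the strain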
Details: growth OD

Nc1ccc(-n2nc(C(F)(F)F)cc2C(F)(F)F)cc1
normalized growth (S. cerevisiae deletion strains, locus YAL013W, strain DEP1, stronger effect = lower value): 1 | normalized growth (S. cerevisiae deletion strains, locus YBR229C, strain ROT2, stronger effect = lower value): 0.986 | normalized growth (S. cerevisiae deletion strains, locus YDL101C, strain DUN1, stronger effect = lower value): 1 | normalized growth (S. cerevisiae deletion strains, locus YDR150W, strain NUM1, stronger effect = lower value): 0.902 | normalized growth (S. cerevisiae deletion strains, locus YEL061C, strain CIN8, stronger effect = lower value): 0.998 | normalized growth (S. cerevisiae deletion strains, locus YGR078C, strain PAC10, stronger effect = lower value): 1.01 | normalized growth (S. cerevisiae deletion strains, locus YGR229C, strain SMI1, stronger effect = lower value): 0.99 | normalized growth (S. cerevisiae deletion strains, locus YHR030C, strain SLT2, stronger effect = lower value): 0.661 (active) | normalized growth (S. cerevisiae deletion strains, locus YHR087W, strain rtc3, stronger effect = lower value): 1.01 | normalized growth (S. cerevisiae deletion strains, locus YJR043C, strain POL32, stronger effect = lower value): 0.992 | normalized growth (S. cerevisiae deletion strains, locus YJR075W, strain HOC1, stronger effect = lower value): 0.938 | normalized growth (S. cerevisiae deletion strains, locus YLR039C, strain RIC1, stronger effect = lower value): 0.842 | normalized growth (S. cerevisiae deletion strains, locus YLR058C, strain SHM2 (second series), stronger effect = lower value): 0.975 | normalized growth (S. cerevisiae deletion strains, locus YLR085C, strain ARP6, stronger effect = lower value): 0.603 (active) | normalized growth (S. cerevisiae deletion strains, locus YLR262C, strain YPT6, stronger effect = lower value): 0.904 | normalized growth (S. cerevisiae deletion strains, locus YML094W, strain GIM5, stronger effect = lower value): 0.975 | normalized growth (S. cerevisiae deletion strains, locus YMR219W, strain ESC1, stronger effect = lower value): 0.986 | normalized growth (S. cerevisiae deletion strains, locus YMR263W, strain SAP30, stronger effect = lower value): 0.963 | normalized growth (S. cerevisiae deletion strains, locus YNL153C, strain GIM3, stronger effect = lower value): 1 | normalized growth (S. cerevisiae deletion strains, locus YNL298W, strain CLA4 (second series), stronger effect = lower value): 0.855 | normalized growth (S. cerevisiae deletion strains, locus YNL322C, strain KRE1, stronger effect = lower value): 0.969 | normalized growth (S. cerevisiae deletion strains, locus YNR030W, strain Alg12, stronger effect = lower value): 0.951 | normalized growth (S. cerevisiae deletion strains, locus YOL006C, strain TOP1, stronger effect = lower value): 0.866 | normalized growth (S. cerevisiae deletion strains, locus YPL055C, strain LGE1, stronger effect = lower value): 0.929 | normalized growth (S. cerevisiae deletion strains, locus YPL241C, strain CIN2, stronger effect = lower value): 0.825 (active) | normalized growth (S. cerevisiae deletion strains, locus YPR135W, strain CTF4, stronger effect = lower value): 0.694 | normalized growth (S. cerevisiae strains, strain wild type, stronger effect = lower value): 0.974
